Measurements published in PubChem BioAssay (NCI).
About 83,000 compounds went through this panel and 20% of them were active in at least one assay; those are over-represented in the sample as a whole.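 The endpoint reported here, percent growth, reads 100 for growth as untreated, 0 for no net growth and -100 for all cells dead.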 Values without a mark were called inactive. Activity calls are given as the source filed them. The calls were made as follows: active = growth percent below 10; inactive = the rest.

Assays:
Assay in all cases: NCI-60 one-dose screen, 48 h (100 = growth as untreated, 0 = no growth, -100 = all killed)
Settings in all cases: 10 µM
HT29 colon = system: HT29 colon
SNB-75 CNS = system: SNB-75 CNS
SNB-19 CNS = system: SNB-19 CNS
U251 CNS = system: U251 CNS
PC-3 prostate = system: PC-3 prostate
SK-MEL-5 melanoma = system: SK-MEL-5 melanoma
UACC-62 melanoma = system: UACC-62 melanoma
SK-MEL-28 melanoma = system: SK-MEL-28 melanoma
SK-MEL-2 melanoma = system: SK-MEL-2 melanoma
EKVX NSCLC = system: EKVX NSCLC
SN12C renal = system: SN12C renal
UO-31 renal = system: UO-31 renal
TK-10 renal = system: TK-10 renal
ACHN renal = system: ACHN renal
CAKI-1 renal = system: CAKI-1 renal
A498 renal = system: A498 renal
CCRF-CEM leukemia = system: CCRF-CEM leukemia
MOLT-4 leukemia = system: MOLT-4 leukemia
SR leukemia = system: SR leukemia
LOX IMVI melanoma = system: LOX IMVI melanoma

| Structure (SMILES) | growth (HT29 colon) | growth (SNB-75 CNS) | growth (SNB-19 CNS) | growth (U251 CNS) | growth (PC-3 prostate) | growth (SK-MEL-5 melanoma) | growth (UACC-62 melanoma) | growth (SK-MEL-28 melanoma) | growth (SK-MEL-2 melanoma) | growth (EKVX NSCLC) | growth (SN12C renal) | growth (UO-31 renal) | growth (TK-10 renal) | growth (ACHN renal) | growth (CAKI-1 renal) | growth (A498 renal) | growth (CCRF-CEM leukemia) | growth (MOLT-4 leukemia) | growth (SR leukemia) | growth (LOX IMVI melanoma) |
| --- | --- | --- | --- | --- | --- | --- | --- | --- | --- | --- | --- | --- | --- | --- | --- | --- | --- | --- | --- | --- |
| COc1cc(C)ccc1C(=O)c1ccc(C)cc1OC | 2.74% (active) | 8.51% (active) | 43.4% | 18.3% | 17.6% | 25.9% | 42.3% | 58.5% | 17.2% | 31.2% | 43.2% | 31.4% | 38.3% | 60.8% | 23.4% | -4.5% (active) | 14.4% | 32.3% | -10.2% (active) |  |
| C=C(NC(=O)C(=C)NC(=O)c1csc(C2=NC3c4csc(n4)C4NC(=O)c5csc(n5)C(C(C)(O)C(C)O)NC(=O)C5CSC(=N5)/C(=C/C)NC(=O)C(C(C)O)NC(=O)c5csc(n5)C3(CC2)NC(=O)C(C)NC(=O)C(=C)NC(=O)C(=C)NC(=O)C(C(C)C)NC2C=Cc3c(C(C)O)cc(nc3C2O)C(=O)OC4C)n1)C(N)=O (stereo not drawn) | -2.13% (active) | -10.9% (active) | 16.8% | -46% (active) | 9.64% (active) | -56.2% (active) | 5.94% (active) |  | -17.7% (active) | 42.2% | 30.4% | -42.2% (active) | -9.31% (active) | -26.8% (active) | 15.8% | -30.3% (active) | -31.7% (active) | -15% (active) | 5.93% (active) |  |
| CCOC1(OCC)OC(c2ccccc2)=C(C#N)C(/C=C\c2ccccc2)C1(OCC)OCC (stereo not drawn) | 69.6% | 86.6% | 89.8% | 77.4% | 54.9% | 95.5% | 80.1% | 99.8% | 95.3% |  | 81.3% | 74% | 97.1% | 83.5% | 84.8% | 83.7% | 79.1% | 81.7% | 52.8% |  |
| Clc1ccc(Sc2nc(NC3CC3)nc(Sc3ccc(Cl)cc3)n2)cc1 | 48.8% | 92% | 105% | 80% | 46.8% | 87.9% | 82.2% | 87.5% |  |  | 88.5% | 62.3% | 112% | 84.6% | 51.9% | 83.9% | 76.4% | 43.8% | 67.3% |  |
| COc1cc(-c2cc(C(=O)N3CCN(C(=O)c4ccccc4NCc4ccco4)CC3)nc3cc(-c4ccccc4)nn23)cc(OC)c1OC | 1.33% (active) | 8.05% (active) | 45.4% | 24.7% | 15.8% | 3.81% (active) | 39.7% | 59.3% | 10.5% | 49% | 44.4% | 6.15% (active) | 35.8% | 53.6% | 12% | -0.0574% (active) |  | 37.8% | -2.88% (active) |  |
| CCCCCCCCCCCCCCCCCCOCC(COCCOCC[N+]1(CCCCCC(=O)[O-])CCCC1)Oc1ncccn1 (stereo not drawn) | 22.7% | 6.6% (active) | 18.5% | 8.23% (active) | 0.371% (active) | 45.3% | 54.4% |  |  | 63.4% | 46.6% | 98.7% | 7.83% (active) | 69.2% | 93.5% | 73.7% | 32.3% | 32.5% | 29.9% | 39.9% |
| N#Cc1c(C#N)c(SSc2c(C#N)c(C#N)c(N)n2-c2ccccc2)n(-c2ccccc2)c1N | 101% | 71.7% | 103% | 114% | 49% | 96.7% | 94.8% |  |  | 107% | 99.3% | 81.2% | 107% | 101% | 118% | 92.1% | 126% | 106% | 106% | 96.4% |
| O=C(Nc1ccncc1)C(=O)c1cn(S(=O)(=O)c2cc(Cl)cc(Cl)c2)c2ccccc12 | 42.4% | 59.6% | 82.4% | 58.1% | 63.9% | 62.7% | 57.4% | 78.4% | 61.7% | 52.3% | 73.5% | 75.2% | 73.1% | 68.4% | 54.5% | 63.1% | 67.9% | 73% | 38% |  |
| CCN(CC)CCOc1nc2ccccc2c2c1-c1ccc(OC)cc1C2=O | -12.9% (active) | 1.69% (active) | 24.6% | -10.8% (active) | 7.51% (active) | -84% (active) | 8.63% (active) | 4.25% (active) | -2.62% (active) | 16% | 18.1% | -53.3% (active) | -1.29% (active) | -6.81% (active) | -28.6% (active) | 39.9% | 4.01% (active) | -2.16% (active) | -8.96% (active) |  |
| O=C(Nc1ccc(Cl)c([N+](=O)[O-])c1)Nc1nc2ccccc2s1 | 87.3% | 94.2% | 84.2% | 84% | 49.9% | 74.3% | 70% | 98.8% | 102% | 76.3% | 65.1% | 83.8% | 112% | 81.8% |  | 85.7% | 49.2% | 79.7% | 113% |  |
| O=C(O)c1ccc(P(=O)(O)O)c([N+](=O)[O-])c1 | 101% | 87.1% | 107% | 95.1% | 97.7% | 95.3% | 108% | 110% | 117% |  | 101% | 86% | 108% | 103% | 94.7% | 93.9% |  | 111% | 87.7% |  |
| COc1cc2c(cc1OCCCN1CCN(c3ncnc4ccccc34)CC1)N=CC1CCCN1C2=O (stereo not drawn) | 12.3% | -29.8% (active) | 12% | 1.3% (active) | -53% (active) | -95.7% (active) | -91.8% (active) | -9.59% (active) | 6.33% (active) | -38.6% (active) | 3.4% (active) |  | -7.43% (active) | 2.77% (active) | -12.1% (active) |  | -45.8% (active) | -44.3% (active) | -43.4% (active) |  |
| C=C(Cl)[C@@](Cl)(CBr)CC[C@@H](Br)C(C)(C)Cl | -88.2% (active) | -96.8% (active) | -74.9% (active) | -97.9% (active) | -92.7% (active) | 87.9% | -25.9% (active) |  | -30.8% (active) |  | 72% | -96.8% (active) | -98.9% (active) | -99.4% (active) | -98.7% (active) | 99.3% | 94.3% | 81.1% | 75.6% | 94.5% |
| COc1ccc(C2CC(c3ccc(N(C)C)cc3)=NN2c2ccc(S(N)(=O)=O)cc2)cc1 (stereo not drawn) | 29.6% | 69.6% | 66.6% | 26.6% | 18.9% | 69.4% | 62.3% | 86.3% | 79.7% | 28.4% | 49.4% | 32% | 44.9% | 35.2% | 48.2% |  | 49.4% |  |  |  |
| NC(=S)N=Nc1c(O)c2ccccc2c2ccccc12 | 98.4% | 75.9% | 38.7% | 26.1% | 47.2% | -99% (active) | -85.1% (active) | 35% | 89% |  | -88.7% (active) | 42.5% | 116% | 60.7% | 83.5% | 101% | 106% | 100% |  |  |
| O=C(O)CN1C(=O)c2cccc3cccc(c23)C1=O | 100% | 89.4% | 99.2% | 97.4% | 104% | 106% | 100% | 109% | 111% |  | 95.4% | 97.1% | 114% | 101% | 89% | 85.9% |  | 115% | 112% |  |
| O=C(O)C(SC(C(=O)O)c1ccccc1)c1ccccc1 (stereo not drawn) | 103% | 85.6% | 104% | 98.8% | 105% | 111% | 95.5% | 102% | 103% | 104% | 99.9% | 87.6% | 106% | 104% | 91.8% | 107% | 97.8% | 103% | 101% |  |
